Source: PubChem (National Center for Advancing Translational Sciences (NCATS))
Pf growth 48h: P. falciparum growth inhibition at 48 hours (one generation). P. falciparum luciferase growth in erythrocytes, 48 h. Potency, µM (top dose mostly 28.7 µM), for the others: top-dose activity change, negative = inhibition, most hits filed as inhibitors. 310,000 tested, 5.9% active. AID 504832; note: potency is the fitted concentration of half-maximal effect; % is set by controls: 0 for no effect and ±100 for the full control effect
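Luminescence readout; reporter = integrated firefly luciferase in P. falciparum. RBC culture at 2% hematocrit, 0.1% parasitemia final, 37 C/5% CO2; decreased signal taken as growth inhibition.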
Cycloheximide cs: affects cycloheximide protein synthesis inhibition readout, counter-screen; cell reporter, cycloheximide protein synthesis inhibition counterscreen; max response, %; 300,000 tested, 12% active; in the data active = max response mostly above about 13%, no sharp cut-off; inactive = mostly below about 14%; note: read at 38.3 µM for the half of the compounds with a filed dose; 0% is about no effect
Shiga inhibitor: inhibitors of Shiga toxin in Vero cells; Vero cells, Shiga toxin protein synthesis inhibition reporter; 290,000 tested, 9.2% active; inhibition, % at 38.7 µM; in the data active = inhibition mostly above about 28%, no sharp cut-off; inactive = mostly below about 43%; note: 0% is about no effect
Pf growth 96h: P. falciparum growth inhibition at 96 hour, primary screen for plastid delayed-death inhibitors | P. falciparum luciferase reporter growth, 96 h | Potency, µM (titrated, usually from 28.7 µM), for inactives: at the top dose activity change, negative = inhibition, usual class: inhibitors | 320,000 tested, 6.9% active; note: potency is the fitted concentration of half-maximal effect; % is set by controls: 0 for no effect and ±100 for the full control effect
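Infected RBCs, 2% Hct / 0.05% parasitemia final; luciferase-reporter P. falciparum; cpd 96 h, 37 C, 5% CO2; luciferase detection reagent; luminescence.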
LmPK inhibitor: blocks Leishmania mexicana pyruvate kinase activity; Q27686; purified LmPK, Kinase-Glo ATP luminescence, 1 h; Potency, µM (doses to about 57.5 µM), for inactives: top-dose activity change, negative = inhibition, usual class: inhibitors; 290,000 tested, 0.37% active; AID 1721; note: potency is the fitted concentration of half-maximal effect; % is set by controls: 0 for no effect and ±100 for the full control effect
Target sequence (Q27686 whole entry, looked up): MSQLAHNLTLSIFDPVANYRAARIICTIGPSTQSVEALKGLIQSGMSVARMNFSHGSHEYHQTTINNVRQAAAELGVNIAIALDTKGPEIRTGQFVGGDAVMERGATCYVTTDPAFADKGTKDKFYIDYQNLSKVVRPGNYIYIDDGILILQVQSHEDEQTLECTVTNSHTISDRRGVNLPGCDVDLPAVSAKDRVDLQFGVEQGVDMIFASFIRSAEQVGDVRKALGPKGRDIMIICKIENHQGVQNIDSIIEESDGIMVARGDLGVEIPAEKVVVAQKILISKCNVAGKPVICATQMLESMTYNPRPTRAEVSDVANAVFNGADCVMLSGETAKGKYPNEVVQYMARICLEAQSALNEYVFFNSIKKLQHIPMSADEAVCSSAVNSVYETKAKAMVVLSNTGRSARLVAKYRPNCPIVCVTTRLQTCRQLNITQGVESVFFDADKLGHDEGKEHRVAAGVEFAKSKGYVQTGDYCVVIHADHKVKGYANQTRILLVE
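ATP generated from ADP (0.1 mM) and PEP (0.5 mM) by 0.1 nM LmPK over 1 h at room temperature (pH 7.2 imidazole buffer) was detected by coupled luciferase luminescence. Values were normalized to uninhibited and no-enzyme wells.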
* = called active by the depositor; [ ] = another dose, or the depositor's remark. The list is not random: actives were taken first. Their share in the collection is about 22%. Unless noted, calls come from the whole dose curve; as a rule, active = well fitted inhibition curve with a large enough effect; inconclusive = small, poorly fitted or top-dose-only effect, or another doubt; inactive = no such curve, though single readings can be large or run the other way.

`C/C(N)=C(/C#N)C(=O)CSc1nc2ccccc2c(=O)n1-c1ccc(C)c(Cl)c1` gave Pf growth 48h -13%, Cycloheximide cs 1, Shiga inhibitor -11, Pf growth 96h -12% and LmPK inhibitor 2%.
`CN(Cc1ccc(F)cc1)S(=O)(=O)c1nnc(NC(=O)c2ccccc2Br)s1` gave Pf growth 48h 1%, Cycloheximide cs -2, Shiga inhibitor -1, Pf growth 96h -2% and LmPK inhibitor -1%.
`F[Si-2](F)(F)(F)(F)F` gave Pf growth 48h -16% and Pf growth 96h -14%.
COc1cccc(C(=O)N/N=C/c2ccc(OC)c(COc3ccccc3C(N)=O)c2)c1 was read as Pf growth 48h inconclusive, Cycloheximide cs 57*, Shiga inhibitor 109*, Pf growth 96h inconclusive and LmPK inhibitor -8%.
`Cc1ccc2nc(SCC(=O)Nc3cc(C)on3)[nH]c2c1` gave Pf growth 48h 8%, Cycloheximide cs 12, Shiga inhibitor -7, Pf growth 96h 13% and LmPK inhibitor 5%.
CCCc1cc(=O)[nH]c(SCC(=O)Nc2ccc(OCc3ccccc3)cc2)n1 was read as Pf growth 48h 28% and Pf growth 96h 10%.
For Cc1cccc(C)c1NC(=O)c1sc(N)nc1-c1ccccc1 the results were Pf growth 48h -1%, Cycloheximide cs -5, Shiga inhibitor -6, Pf growth 96h 9% and LmPK inhibitor 9%.
Cc1cc(C)nc(N/N=C/c2cccc(Cl)c2)n1 was read as Pf growth 48h 32%, Cycloheximide cs 18*, Shiga inhibitor 49, Pf growth 96h 7% and LmPK inhibitor 4%.
Screening Cn1c(C(=O)N2CCCCCC2)cc2c(=O)n(C)c3ccccc3c21 returned Cycloheximide cs 20*, Shiga inhibitor 35, Pf growth 96h 120% and LmPK inhibitor 0%.
CCOC(=O)C(C#N)=C1CCN(Cc2ccccc2)CC1 was read as Cycloheximide cs 7, Shiga inhibitor -1, Pf growth 96h 7.4µM* and LmPK inhibitor 0%.
Screening COc1ccc(N2CCN(C3CCCN(C(=O)CN4CCCC4=O)C3)CC2)cc1 (centres undefined) returned Pf growth 48h -2%, Cycloheximide cs -4, Shiga inhibitor 2, Pf growth 96h inconclusive and LmPK inhibitor -1%.
For CCOC(=O)NC(=O)/C(C#N)=C/c1ccc(N(C)C)cc1 the results were Pf growth 48h 159%, Cycloheximide cs 36*, Shiga inhibitor 30, Pf growth 96h 36% and LmPK inhibitor -3%.
CN1N=C(C(C)(C)C)CSC1=Nc1ccc(F)cc1 was read as Pf growth 48h inconclusive, Cycloheximide cs 19*, Shiga inhibitor 36, Pf growth 96h 10% and LmPK inhibitor -4%.
Screening NC(=O)c1ccc(NC(=O)COC(=O)c2c3c(nc4ccccc24)/C(=C\c2cccs2)CCC3)cc1 returned Pf growth 48h inconclusive, Cycloheximide cs -2, Shiga inhibitor 18, Pf growth 96h -73% and LmPK inhibitor 5%.
`CC(C)[C@H](NC(=O)c1c(F)cccc1F)C(=O)Nc1cccc(Br)c1` gave Pf growth 48h -9%, Cycloheximide cs -6, Shiga inhibitor 12, Pf growth 96h -10% and LmPK inhibitor 1%.
For CC/C(=N\NC(=O)c1ccncc1)C12CC3CC(CC(C3)C1)C2 the results were Cycloheximide cs -2, Shiga inhibitor 22, Pf growth 96h -16% and LmPK inhibitor 1%.
`COc1cccc(C(=O)Oc2ccc3ccc(O)cc3c2)c1` gave Pf growth 48h 72%, Cycloheximide cs 39*, Pf growth 96h -5% and LmPK inhibitor 9%.
For CSCCC(NC(=O)c1ccccc1Cl)C(=O)N(C)Cc1cccs1 (centres undefined) the results were Pf growth 48h -25%, Cycloheximide cs -2, Shiga inhibitor -2, Pf growth 96h 8% and LmPK inhibitor -4%.
`COc1ccc(Cc2c(O)[nH]c(=S)[nH]c2=O)cc1` gave Pf growth 48h 4%, Cycloheximide cs -4, Shiga inhibitor -4, Pf growth 96h 0.37µM* and LmPK inhibitor -2%.
